Measured values taken from PubChem BioAssay (Tox21).
Inconclusive results are not listed. Where a call stands in place of a potency, no number is given. Some structures have more than one record in an assay (separate samples or runs), and their calls can disagree. Calls of active or inactive are those of the source. Unless noted, calls follow the shape of the dose curve; as a rule, active = well fitted curve in the direction sought with a large enough effect in the repeat runs; inconclusive = weak or mixed curves; inactive = no such curve, though single readings can be large; an effect the other way counts as inactive or inconclusive.

Tests used:
[1] = molecular target: Aryl hydrocarbon receptor (Homo sapiens) (UniProt P35869); assay: qHTS assay to identify small molecule that activate the aryl hydrocarbon receptor (AhR) signaling pathway (AID 743085); also: nearly all actives have a fitted effect of over 15% in size; also: potency is read from the fitted curve at half-maximal effect;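 as to activation: HG2L7.5c1 human HepG2 liver cells with stably integrated DRE-driven firefly reporter; series mostly up to about 70 µM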
Outline: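 Steps: seed HepG2-AhR-luc cells; allow 5 h at 37C; pin-transfer test compound or vehicle; incubate 24 h at 37C; add viability dye (30 min, 37C) and read fluorescence; add luciferase substrate (30 min, RT) and read luminescence.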

[2] = qHTS assay to identify small molecule antagonists of the peroxisome proliferator-activated receptor gamma (PPARg) signaling pathway - cell viability counter screen (AID 743194); conditions: Potency: co-treated with 50 nM rosiglitazone; also: nearly all actives have a fitted effect of over 55% in size
Outline: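 PPARg-UAS-bla HEK293H cells were plated, rested 5 h at 37 C, then treated with compounds plus rosiglitazone (50 nM final) for 17 h at 37 C; viability was then read by CellTiter-Glo luminescence after 30 min at room temperature.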

[3] = qHTS assay for small molecule agonists of the antioxidant response element (ARE) signaling pathway - cell viability counter screen (AID 743203; calls by dose curve; also: nearly all actives have a fitted effect of over 55% in size; also: potency is read from the fitted curve at half-maximal effect)
Outline: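 ARE-bla HepG2 cells were plated, rested 5 h at 37C/5% CO2, then exposed to compounds in DMSO for 16 h. Viability was read as CellTiter-Glo luminescence after 30 min at room temperature, in the same wells as the ARE screen.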

[4] = qHTS assay for small molecule activators of the heat shock response signaling pathway - cell viability counter screen (AID 743209); also: nearly all actives have a fitted effect of over 50% in size; also: potency is read from the fitted curve at half-maximal effect
Outline: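 HSE-bla HeLa cells plated overnight, then exposed to Tox21 compounds (23 nL in DMSO) for 5 h at 37 C. After the bla reporter read, CellTiter-Glo was added in the same wells and luminescence read after 30 min at room temperature.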

[5] = qHTS assay for small molecule activators of the heat shock response signaling pathway (AID 743210; active = well fitted activation curve with a large enough effect in the signal ratio in the repeat runs, with a control signal flat, not every such curve was filed as active; the % refers to the signal ratio; also: series mostly up to about 63 µM)
Outline: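 HSE-bla HeLa cells (beta-lactamase reporter under heat shock response elements) were exposed to compounds for 5 h at 37 C, then loaded with LiveBLAzer B/G FRET substrate for 2.5 h at room temperature before fluorescence reading.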

[6] = qHTS assay to identify small molecule agonists of the peroxisome proliferator-activated receptor delta (PPARd) signaling pathway - cell viability counter screen (AID 743211); also: nearly all actives have a fitted effect of over 55% in size
Outline: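 Viability of GeneBLAzer PPARd UAS-bla HEK293H cells was assessed after 17 h compound incubation at 37C, using CellTiter-Glo reagent added after the reporter read and luminescence recorded 30 min later.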

[7] = molecular target: Peroxisome proliferator-activated receptor delta (Homo sapiens) (UniProt Q03181); assay: qHTS assay to identify small molecule agonists of the peroxisome proliferator-activated receptor delta (PPARd) signaling pathway (AID 743212; calls by dose curve)
Outline: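 GeneBLAzer PPARd UAS-bla HEK293H cells (beta-lactamase reporter under UAS control), plated and rested 5 h at 37 C, then exposed to compounds in DMSO at 37 C; LiveBLAzer B/G FRET substrate added, 2 h room temperature, fluorescence read.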

[8] = qHTS assay to identify small molecule antagonists of the peroxisome proliferator-activated receptor delta (PPARd) signaling pathway - cell viability counter screen (AID 743213); also: nearly all actives have a fitted effect of over 50% in size
Outline: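 Cytotoxicity counter screen: CellTiter-Glo luminescence read 30 min after addition, in the same wells as the reporter assay. There, PPARd UAS-bla HEK293H cells (3000/well) were treated 17 h at 37 C with compound and 300 nM L165041.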

[9] = molecular target: Peroxisome proliferator-activated receptor delta (Homo sapiens) (UniProt Q03181); assay: qHTS assay to identify small molecule antagonists of the peroxisome proliferator-activated receptor delta (PPARd) signaling pathway (AID 743215; active = well fitted inhibition curve with a large enough effect in the signal ratio in the repeat runs, not every such curve was filed as active; the % refers to the signal ratio;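 also: cells stimulated with agonist L165041 at 300 nM final during compound exposure; series mostly up to about 62 µM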)
Outline: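 PPARd-bla HEK293H cells (UAS-bla reporter) preincubated 5 h, then given compound plus 300 nM final L165041 agonist for 17 h at 37 C. Beta-lactamase activity read by LiveBLAzer B/G FRET substrate fluorescence after 2 h at room temperature.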

[10] = qHTS assay to identify small molecule agonists of the farnesoid-X-receptor (FXR) signaling pathway - cell viability counter screen (AID 743218); also: nearly all actives have a fitted effect of over 45% in size; also: potency is read from the fitted curve at half-maximal effect
Outline: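 FXR-UAS-bla HEK 293T cells exposed to compounds for 16 h at 37C. Cytotoxicity read in the same wells by CellTiter-Glo luminescence after 30 min at room temperature, following the beta-lactamase FRET read.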

[11] = qHTS assay to identify small molecule antagonists of the farnesoid-X-receptor (FXR) signaling pathway - cell viability counter screen (AID 743221; active = well fitted cell-killing curve with a large enough effect in the repeat runs, not every such curve was filed as active; also: nearly all actives have a fitted effect of over 50% in size)
Outline: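 Quantitative HTS of the Tox21 10K library run in parallel with the beta-lactamase reporter read. HEK 293T cells carrying a UAS-driven bla reporter got compound and 50 uM CDCA (final) for 16 h; ATP-based luminescence followed.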

[12] = qHTS assay to identify small molecule agonists of the vitamin D receptor (VDR) signaling pathway - cell viability counter screen (AID 743224); also: nearly all actives have a fitted effect of over 50% in size; also: potency is read from the fitted curve at half-maximal effect; as to activity change, negative = cytotoxicity: series mostly up to about 63 µM
Outline: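 VDR-bla cells, 4 h after plating, exposed to compounds for 16 h at 37C; viability then read in the same wells as CellTiter-Glo luminescence after 30 min at room temperature, following the bla FRET read.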

[13] = molecular target: Peroxisome proliferator-activated receptor gamma (Homo sapiens) (UniProt P37231); assay: qHTS assay to identify small molecule agonists of the peroxisome proliferator-activated receptor gamma (PPARg) signaling pathway (AID 743094; active = well fitted activation curve with a large enough effect in the signal ratio in the repeat runs, not every such curve was filed as active; the % refers to the signal ratio)
Outline: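 GeneBLAzer PPARg UAS-bla HEK293H cells were plated, rested 5 h, then exposed to compounds for 17 h at 37C. Beta-lactamase activity was read by LiveBLAzer B/G FRET substrate fluorescence after 1 h at room temperature.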

[14] = molecular target: Bile acid receptor (Homo sapiens) (UniProt Q96RI1); assay: qHTS assay to identify small molecule antagonists of the farnesoid-X-receptor (FXR) signaling pathway (AID 743217; active = well fitted inhibition curve with a large enough effect in the signal ratio in the repeat runs, not every such curve was filed as active; the % refers to the signal ratio)
Outline: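 FXR-UAS-bla HEK 293T cells (beta-lactamase reporter) given compound plus chenodeoxycholic acid (50 uM final), 16 h at 37C. LiveBLAzer B/G FRET substrate added for 2 h at room temperature; fluorescence read.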

[15] = molecular target: Bile acid receptor (Homo sapiens) (UniProt Q96RI1); assay: qHTS assay to identify small molecule agonists of the farnesoid-X-receptor (FXR) signaling pathway (AID 743220; active = well fitted activation curve with a large enough effect in the signal ratio in the repeat runs, not every such curve was filed as active; the % refers to the signal ratio)
Outline: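 Beta-lactamase reporter under UAS control in GeneBLAzer FXR HEK 293T cells (5000/well) measured with LiveBLAzer FRET substrate after 2 h at room temperature. Compound exposure lasted 16 h at 37C.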

[16] = qHTS assay for small molecule agonists of the antioxidant response element (ARE) signaling pathway (AID 743202; active = well fitted activation curve with a large enough effect in the signal ratio in the repeat runs, not every such curve was filed as active; the % refers to the signal ratio)
Outline: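 Read-out: LiveBLAzer B/G FRET substrate fluorescence after 2 h at room temperature, following 16 h compound treatment at 37 C of HepG2 cells carrying an ARE-driven beta-lactamase reporter.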

[17] = molecular target: Vitamin D3 receptor (Homo sapiens) (UniProt P11473); assay: qHTS assay to identify small molecule agonists of the vitamin D receptor (VDR) signaling pathway (AID 743222; calls by dose curve)
Outline: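 VDR-bla cells plated 4 h at 37 C, then exposed to compounds for 16 h at 37 C. Beta-lactamase reporter activity measured by fluorescence after 2 h room-temperature loading with LiveBLAzer B/G FRET substrate.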

[18] = qHTS assay to identify small molecule that activate the aryl hydrocarbon receptor (AhR) signaling pathway - cell viability counter screen (AID 743086);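 also: HepG2 liver cells carrying the AhR DRE luciferase reporter; series mostly up to about 70 µM; nearly all actives have a fitted effect of over 45% in size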
Outline: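 HepG2-AhR-luc (HG2L7.5c1) cells, 4000/well, were preincubated 5 h at 37C, exposed to compound in qHTS format for 24 hr at 37C, then given CellTiter-Fluor for 30 min; viability was read as fluorescence in the reporter wells.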

[19] = molecular target: Peroxisome proliferator-activated receptor gamma (Homo sapiens) (UniProt P37231); assay: qHTS assay to identify small molecule antagonists of the peroxisome proliferator-activated receptor gamma (PPARg) signaling pathway (AID 743191; calls by dose curve; also: series mostly up to about 63 µM; nearly all actives have a fitted effect of over 30% in size)
Outline: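 GeneBLAzer PPARg UAS-bla HEK293H cells carrying a UAS-driven beta-lactamase reporter were plated at 3000 cells/well, preincubated 5 h at 37C, then given compound for 17 h at 37C; LiveBLAzer B/G FRET substrate was read after 1 h at room temperature.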

[20] = molecular target: Vitamin D3 receptor (Homo sapiens) (UniProt P11473); assay: qHTS assay to identify small molecule antagonists of the vitamin D receptor (VDR) signaling pathway (AID 743223; active = well fitted inhibition curve with a large enough effect in the signal ratio in the repeat runs, not every such curve was filed as active; the % refers to the signal ratio)
Outline: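 Fluorescence from LiveBLAzer B/G FRET substrate, read after 2 h at room temperature, reflects beta-lactamase reporter activity in VDR-bla cells treated 16 h at 37C with compounds and agonist 1alpha,25-dihydroxyvitamin D3 (3 nM final).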

Sequence of Peroxisome proliferator-activated receptor delta (Homo sapiens) (Q03181 whole entry, looked up): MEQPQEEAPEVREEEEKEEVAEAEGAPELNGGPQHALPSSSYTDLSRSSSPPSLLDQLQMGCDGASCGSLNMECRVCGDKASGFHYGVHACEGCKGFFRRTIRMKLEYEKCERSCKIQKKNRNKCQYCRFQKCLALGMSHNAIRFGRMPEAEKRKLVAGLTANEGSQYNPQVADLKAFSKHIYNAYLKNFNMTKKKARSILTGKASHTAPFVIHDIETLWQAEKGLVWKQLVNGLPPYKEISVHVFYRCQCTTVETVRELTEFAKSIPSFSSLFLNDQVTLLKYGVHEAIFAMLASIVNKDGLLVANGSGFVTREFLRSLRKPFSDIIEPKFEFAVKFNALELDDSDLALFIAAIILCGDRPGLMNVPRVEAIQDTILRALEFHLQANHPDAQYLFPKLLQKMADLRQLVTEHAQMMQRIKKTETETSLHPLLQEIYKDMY
Sequence of Bile acid receptor (Homo sapiens) (Q96RI1 whole entry, looked up): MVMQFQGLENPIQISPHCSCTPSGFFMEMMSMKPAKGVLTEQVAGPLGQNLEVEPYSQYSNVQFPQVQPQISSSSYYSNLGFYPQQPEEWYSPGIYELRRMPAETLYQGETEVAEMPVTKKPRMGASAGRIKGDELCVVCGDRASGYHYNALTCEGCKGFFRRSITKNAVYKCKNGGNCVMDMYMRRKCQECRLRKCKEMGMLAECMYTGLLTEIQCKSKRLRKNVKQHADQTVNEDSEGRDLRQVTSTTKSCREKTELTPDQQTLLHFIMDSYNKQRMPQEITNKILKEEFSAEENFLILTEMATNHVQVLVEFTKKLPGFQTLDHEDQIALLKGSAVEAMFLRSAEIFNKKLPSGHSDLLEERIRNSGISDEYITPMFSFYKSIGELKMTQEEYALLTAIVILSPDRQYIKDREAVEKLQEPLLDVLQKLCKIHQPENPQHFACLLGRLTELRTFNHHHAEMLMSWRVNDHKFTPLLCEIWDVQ
Sequence of Aryl hydrocarbon receptor (Homo sapiens) (P35869 whole entry, looked up): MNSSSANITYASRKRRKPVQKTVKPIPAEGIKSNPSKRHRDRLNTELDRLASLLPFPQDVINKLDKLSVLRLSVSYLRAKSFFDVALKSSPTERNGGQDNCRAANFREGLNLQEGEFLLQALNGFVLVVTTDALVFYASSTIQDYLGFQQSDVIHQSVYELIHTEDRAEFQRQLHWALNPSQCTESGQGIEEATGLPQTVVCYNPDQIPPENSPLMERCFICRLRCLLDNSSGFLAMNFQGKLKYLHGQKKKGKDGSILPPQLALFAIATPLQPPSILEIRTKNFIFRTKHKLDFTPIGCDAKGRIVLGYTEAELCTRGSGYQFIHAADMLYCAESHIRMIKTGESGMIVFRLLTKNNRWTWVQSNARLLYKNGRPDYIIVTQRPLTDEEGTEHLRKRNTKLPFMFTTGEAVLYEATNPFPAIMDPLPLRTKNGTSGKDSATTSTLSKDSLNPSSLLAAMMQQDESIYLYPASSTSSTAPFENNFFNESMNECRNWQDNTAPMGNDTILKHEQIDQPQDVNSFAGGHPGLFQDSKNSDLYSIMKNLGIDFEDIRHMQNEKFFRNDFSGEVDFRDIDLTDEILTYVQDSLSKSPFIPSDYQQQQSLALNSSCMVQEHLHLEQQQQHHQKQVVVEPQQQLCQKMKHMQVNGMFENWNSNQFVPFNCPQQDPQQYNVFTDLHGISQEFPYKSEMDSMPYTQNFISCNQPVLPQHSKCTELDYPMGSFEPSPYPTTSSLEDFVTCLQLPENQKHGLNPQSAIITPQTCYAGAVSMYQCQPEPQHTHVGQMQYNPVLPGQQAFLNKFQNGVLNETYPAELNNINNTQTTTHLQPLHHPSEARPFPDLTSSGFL
Sequence of Vitamin D3 receptor (Homo sapiens) (P11473 whole entry, looked up): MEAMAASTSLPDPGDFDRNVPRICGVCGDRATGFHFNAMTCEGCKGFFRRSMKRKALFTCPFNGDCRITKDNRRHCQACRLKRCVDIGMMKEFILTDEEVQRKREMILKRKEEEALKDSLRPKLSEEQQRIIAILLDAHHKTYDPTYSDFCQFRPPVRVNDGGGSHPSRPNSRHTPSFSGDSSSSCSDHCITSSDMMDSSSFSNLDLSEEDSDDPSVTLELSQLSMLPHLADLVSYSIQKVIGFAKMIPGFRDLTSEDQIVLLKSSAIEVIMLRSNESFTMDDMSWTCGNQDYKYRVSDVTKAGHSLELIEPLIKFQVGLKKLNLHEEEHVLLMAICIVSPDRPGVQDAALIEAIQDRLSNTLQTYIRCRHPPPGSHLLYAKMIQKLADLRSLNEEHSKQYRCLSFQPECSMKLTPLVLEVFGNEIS
Sequence of Peroxisome proliferator-activated receptor gamma (Homo sapiens) (P37231 whole entry, looked up): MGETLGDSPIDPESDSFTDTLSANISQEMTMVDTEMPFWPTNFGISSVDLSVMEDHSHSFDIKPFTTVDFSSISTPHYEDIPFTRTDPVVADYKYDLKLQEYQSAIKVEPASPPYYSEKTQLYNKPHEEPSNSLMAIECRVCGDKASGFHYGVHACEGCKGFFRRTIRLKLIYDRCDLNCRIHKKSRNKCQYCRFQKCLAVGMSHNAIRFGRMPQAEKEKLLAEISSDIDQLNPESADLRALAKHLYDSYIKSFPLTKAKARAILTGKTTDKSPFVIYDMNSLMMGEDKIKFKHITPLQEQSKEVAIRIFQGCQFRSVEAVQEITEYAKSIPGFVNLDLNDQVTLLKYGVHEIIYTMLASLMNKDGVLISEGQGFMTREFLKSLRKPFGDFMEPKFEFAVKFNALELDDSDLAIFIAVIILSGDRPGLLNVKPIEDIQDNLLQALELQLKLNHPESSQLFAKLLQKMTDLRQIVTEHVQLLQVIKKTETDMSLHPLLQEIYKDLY

For `Brc1c(Br)c(Br)c(Br)c(Br)c1Br`, the activation [1] was -0.623% [at 8.47 µM] (inactive), the activity change, negative = cytotoxicity [2] was -21% [at 5.95 µM, co-treated with 50 nM rosiglitazone] (inactive) and the viability change, negative = cytotoxic [3] was -9.94% [at 8.36 µM] (inactive). The activity change, negative = cytotoxicity [4] was -1.06% [at 5.95 µM] (inactive), the activation [5] was -1.19% [at 5.95 µM] (inactive) and the activity change, negative = cytotoxicity [6] was 3.57% [at 5.95 µM] (inactive). The activation [7] was 3.14% [at 5.95 µM] (inactive), the viability change, negative = cytotoxic [8] was -8.99% [at 6.26 µM] (inactive) and the ratio activity, negative = inhibition [9] was -21.8% [at 6.26 µM] (inactive). For the same molecule, the viability change, negative = cytotoxic [10] was 26.7% [at 5.95 µM] (inactive), the activity change, negative = cytotoxicity [11] was -6% [at 5.95 µM] (inactive) and the activity change, negative = cytotoxicity [12] was 9.04% [at 5.95 µM] (inactive).

In the case of `Cn1c(N)nc2c3cccnc3ccc21`, the Potency [1] was 4.61 µM (active), the outcome [13] was “inactive” and the Potency [2] was “inactive”. For the same molecule, the Potency [3] was “inactive”, the Potency [4] was “inactive” and the Potency [5] was “inactive”. For the same molecule, the Potency [6] was “inactive”, the outcome [7] was “inactive” and the Potency [8] was “inactive”. For the same molecule, the outcome [14] was “inactive”, the Potency [10] was “inactive” and the outcome [15] was “inactive”. For the same molecule, the Potency [11] was “inactive” and the Potency [12] was “inactive”.

In the case of `CCCCCCC1CCOC1=O` (stereo unspecified), the Potency [1] was “inactive”, the outcome [13] was “inactive” and the Potency [2] was “inactive”. For the same molecule, the Potency [16] was “inactive”, the Potency [3] was “inactive” and the Potency [4] was “inactive”. For the same molecule, the Potency [6] was “inactive”, the Potency [8] was “inactive” and the Potency [10] was “inactive”. For the same molecule, the Potency [11] was “inactive”, the outcome [17] was “inactive” and the Potency [12] was “inactive”.

For `CC(C)(C)NC[C@H](O)c1ccc(O)cc1Cl`, the Potency [18] was “inactive”, the outcome [13] was “inactive” and the Potency [19] was “inactive”. For the same molecule, the Potency [2] was “inactive”, the Potency [16] was “inactive” and the Potency [3] was “inactive”. The Potency [4] was “inactive”, the Potency [5] was “inactive” and the Potency [6] was “inactive”. The outcome [7] was “inactive”, the Potency [8] was “inactive” and the Potency [9] was “inactive”. The outcome [14] was “inactive”, the Potency [10] was “inactive” and the Potency [11] was “inactive”. The outcome [20] was “inactive” and the Potency [12] was “inactive”.

For `CCCCCCCC(=O)Cl`, the Potency [18] was “inactive”, the outcome [13] was “inactive” and the Potency [19] was “inactive”. For the same molecule, the Potency [2] was “inactive”, the Potency [16] was “inactive” and the Potency [3] was “inactive”. The Potency [4] was “inactive”, the Potency [5] was “inactive” and the Potency [6] was “inactive”. For the same molecule, the outcome [7] was “inactive”, the Potency [8] was “inactive” and the Potency [9] was “inactive”. For the same molecule, the outcome [14] was “inactive”, the Potency [10] was “inactive” and the outcome [15] was “inactive”. For the same molecule, the Potency [11] was “inactive”.

In the case of `CCC1(CC)C(=O)C=CNC1=O`, the Potency [18] was “inactive”, the outcome [13] was “inactive” and the Potency [19] was “inactive”. For the same molecule, the Potency [2] was “inactive”, the Potency [16] was “inactive” and the Potency [3] was “inactive”. The Potency [4] was “inactive”, the Potency [5] was “inactive” and the Potency [6] was “inactive”. For the same molecule, the outcome [7] was “inactive”, the Potency [8] was “inactive” and the Potency [10] was “inactive”. For the same molecule, the Potency [11] was “inactive” and the Potency [12] was “inactive”.

In the case of `C=C1CC[C@@]2(O)[C@H]3Cc4ccc(O)c5c4[C@@]2(CCN3CC2CC2)[C@H]1O5`, the Potency [1] was “inactive”, the outcome [13] was “inactive” and the Potency [2] was “inactive”. The Potency [16] was “inactive”, the Potency [3] was “inactive” and the Potency [4] was “inactive”. For the same molecule, the Potency [6] was “inactive”, the outcome [7] was “inactive” and the Potency [8] was “inactive”. The Potency [9] was “inactive”, the Potency [10] was “inactive” and the Potency [11] was “inactive”. The outcome [17] was “inactive” and the outcome [20] was “inactive”.

For `CCc1cc(OC)c(C[C@H](C)N)cc1OC`, the Potency [1] was “inactive”, the outcome [13] was “inactive” and the Potency [2] was “inactive”. The Potency [3] was “inactive”, the Potency [4] was “inactive” and the Potency [5] was “inactive”. For the same molecule, the Potency [6] was “inactive”, the outcome [7] was “inactive” and the Potency [8] was “inactive”. The Potency [9] was “inactive”, the outcome [14] was “inactive” and the Potency [10] was “inactive”. For the same molecule, the outcome [15] was “inactive”, the outcome [17] was “inactive” and the outcome [20] was “inactive”. For the same molecule, the Potency [12] was “inactive”.

In the case of `ClC1=C(Cl)C2(Cl)C(CBr)CC1(Cl)C2(Cl)Cl` (stereo unspecified), the Potency [1] was “inactive”, the outcome [13] was “inactive” and the Potency [3] was 54.5 µM (active) and inactive. The Potency [4] was 54.9 µM (active) and inactive, the Potency [6] was “inactive” and the outcome [7] was “inactive”. The Potency [8] was “inactive”, the Potency [9] was “inactive” and the Potency [10] was 54.9 µM (active) and inactive. For the same molecule, the outcome [20] was “inactive” and the Potency [12] was 34.7 µM (active) and inactive.
